This is part of a sample that, as a whole, favours compounds with a hit. Of some 83,000 tested, about 20% had one in any assay.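 Activity criterion: percent growth below 10, measured after cells in 96-well plates were exposed to a single compound concentration for 48 hours.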 The source made the active and inactive calls.
Tested on: OVCAR-8 ovarian
Experiment: NCI-60 one-dose screen, 48 h (100 = growth as untreated, 0 = no growth, -100 = all killed)
Details: 10 µM unless noted

| Structure (SMILES) | growth |
| --- | --- |
| CC1=NN(c2ccccc2Cl)C(=O)/C1=C\c1cn(S(=O)(=O)c2ccc(C)cc2)c2ccccc12 | 108% (inactive) |
| O=c1c(O)cccn1CCCNCCCN(CCCn1cccc(O)c1=O)CCCn1cccc(O)c1=O | 114% (inactive) |
| O=C1OCC/C1=C\OCCCO/C=C1\CCOC1=O | 106% (inactive) |
| O=C(Nc1cccc2ccccc12)c1cc2c(cc1Br)OCO2 | 106% (inactive) |
| NC(=O)SCC(=O)Nc1ccccc1-c1ccccc1 | 111% (inactive) |
| Cn1[nH]cc(/C=N/C(N)=O)c1=O | 105% (inactive) |
| c1ccc2c(c1)[nH]c1c2cc[n+]2cc3c(cc12)CCCC3 | 10.7% (inactive) |
| CN1CCCC1c1cccnc1 (stereo unspecified) | 111% (inactive) |
| Cn1cc(-c2nc(-c3c[nH]c4ncccc34)cs2)c2cccnc21 | 82.9% (inactive) |
| S=C(c1ccccc1)N1CCN(c2cccc(Cl)c2)CC1 | 102% (inactive) |
| O=C1NC(=O)/C(=C\c2ccccc2)C2=C1CCCC2 | -6.04% (active) |
| C[C@]12CC[C@@H]3c4ccc(O)c([N+](=O)[O-])c4CC[C@H]3[C@@H]1CC[C@@H]2NS(=O)(=O)c1ccc(C(F)(F)F)cc1 | 26.9% (inactive) |
| O=C(Oc1ccc[nH]c1=O)c1cccc(Cl)c1 | 113% (inactive) |
| COc1ccc(Cn2cc3c(c2-c2ccccc2)CCc2cncnc2-3)cc1 | 70.5% (inactive) |
| Cn1cc(-c2csc(-c3cn(C)c4ncccc34)n2)c2cc(Br)cnc21 | 94.3% (inactive) |
| C[n+]1ccc(Nc2ccc(NC(=O)c3ccc(Nc4cc[n+](C)c5ccc(N)cc45)cc3)cc2)cc1 | 94.8% (inactive) |
| Cc1cc2c(cc1[N+](=O)[O-])NC(CNC(C)C)CC2 (stereo unspecified) | 115% (inactive) |
| CC(=O)Oc1c(C)c(OC(C)=O)c2c(c1C(C)=O)OC1CC(=O)C(C(C)=O)=C(O)C21C (stereo unspecified) | 105% (inactive) |
| CCOC(=O)c1c2c(c(C)n1Cc1ccc(OC)cc1)-c1nc(N)ncc1CC2 | 115% (inactive) |

| Structure (SMILES) | growth |
| --- | --- |
| COc1ccc2nccc(/C=C/c3ccnc4ccc(OC)cc34)c2c1 | 68.9% (inactive) |
| Cc1cc2cn3c4cccnc4[nH]c(=O)c3c2cc1C | -46.1% (active) |
| COc1ccc2nc(-c3ccc(-n4cncc4-c4ccc(OC)c(N)c4)cc3)sc2c1 | 96.8% (inactive) |
| COc1cc2c(c(OC)c1OC)CCc1cnoc1-2 | 102% (inactive) |
| C=C(C)[C@H]1CC/C(C)=C/CC[C@]2(C)O[C@H]2CC/C(C=O)=C\C1O (stereo partly specified) | 107% (inactive) |
| COc1ccc2c(c1)[nH]c(=O)c1c3cc(OC)c(OC)cc3cn21 | 16% (inactive) |
| Nc1nc(Cl)c2[nH]cnc2n1 | 109% (inactive) |
| O=C(Nc1ncc([N+](=O)[O-])s1)c1cccc([N+](=O)[O-])c1 | 43.1% (inactive) |
| Cc1ccc([N+](=O)[O-])cc1NC(=O)Nc1cccc(F)c1 | 71.6% (inactive) |
| OC(CCC(O)(c1ccccc1)c1ccccc1)(c1ccccc1)c1ccccc1 | 84.7% (inactive) |
| COc1ccc(/C(=C2\O[C@@H]([C@H](O)CO)[C@H]3OC(C)(C)O[C@@H]23)c2cc(OC)c(OC)c(OC)c2)cc1O | 107% (inactive) |
| CCC(c1ccccc1)c1noc(CCN(CC)CC)n1 (stereo unspecified) | 94.8% (inactive) |
| O=C(Nc1ccc(Nc2ccncc2)cc1)c1ccc(Nc2ccnc3ccc([N+](=O)[O-])cc23)cc1[N+](=O)[O-] | 44.4% (inactive) |
| CC12CCCCC1C(C(N)=O)C(=O)O2 (stereo unspecified) | 102% (inactive) |
| CCOC(=O)c1c2c(c(C)n1Cc1ccccc1)-c1nc(N)ncc1CC2 | 104% (inactive) |
| Nc1ncc(-c2cnn(C3CCNCC3)c2)cc1-c1nc2cc(Cl)ccc2o1 | -52.5% (active) |
| COc1ccc(OC)c2c1[nH]c(=O)c1c3ccccc3cn21 | -80.7% (active) |
| CCC(CCC(C)C1CCC2C3CC=C4CC(O)CCC4(C)C3CCC12C)C(C)C (stereo unspecified) (tested in a mixture with another compound) | 89.9% (inactive) |
| CCOC(=O)c1c(C)nc(C)c(C(=O)OCC)c1-c1cccnc1 | 112% (inactive) |

Tested on: OVCAR-5 ovarian
Experiment: as above
Details: 10 µM unless noted

| Structure (SMILES) | growth |
| --- | --- |
| CC1=NN(c2ccccc2Cl)C(=O)/C1=C\c1cn(S(=O)(=O)c2ccc(C)cc2)c2ccccc12 | 88.1% (inactive) |
| O=c1c(O)cccn1CCCNCCCN(CCCn1cccc(O)c1=O)CCCn1cccc(O)c1=O | 94.7% (inactive) |
| O=C1OCC/C1=C\OCCCO/C=C1\CCOC1=O | 107% (inactive) |
| O=C(Nc1cccc2ccccc12)c1cc2c(cc1Br)OCO2 | 96.8% (inactive) |
| NC(=O)SCC(=O)Nc1ccccc1-c1ccccc1 | 104% (inactive) |
| Cn1[nH]cc(/C=N/C(N)=O)c1=O | 102% (inactive) |
| c1ccc2c(c1)[nH]c1c2cc[n+]2cc3c(cc12)CCCC3 | 48.1% (inactive) |
| CN1CCCC1c1cccnc1 (stereo unspecified) | -6.38% (active) |
| Cn1cc(-c2nc(-c3c[nH]c4ncccc34)cs2)c2cccnc21 | 83.6% (inactive) |
| S=C(c1ccccc1)N1CCN(c2cccc(Cl)c2)CC1 | 97.2% (inactive) |
| O=C1NC(=O)/C(=C\c2ccccc2)C2=C1CCCC2 | 80% (inactive) |
| C[C@]12CC[C@@H]3c4ccc(O)c([N+](=O)[O-])c4CC[C@H]3[C@@H]1CC[C@@H]2NS(=O)(=O)c1ccc(C(F)(F)F)cc1 | 80.8% (inactive) |
| O=C(Oc1ccc[nH]c1=O)c1cccc(Cl)c1 | 97.5% (inactive) |
| COc1ccc(Cn2cc3c(c2-c2ccccc2)CCc2cncnc2-3)cc1 | 76.7% (inactive) |
| Cn1cc(-c2csc(-c3cn(C)c4ncccc34)n2)c2cc(Br)cnc21 | 88.1% (inactive) |
| C[n+]1ccc(Nc2ccc(NC(=O)c3ccc(Nc4cc[n+](C)c5ccc(N)cc45)cc3)cc2)cc1 | 90.6% (inactive) |
| Cc1cc2c(cc1[N+](=O)[O-])NC(CNC(C)C)CC2 (stereo unspecified) | 88.7% (inactive) |
| CC(=O)Oc1c(C)c(OC(C)=O)c2c(c1C(C)=O)OC1CC(=O)C(C(C)=O)=C(O)C21C (stereo unspecified) | 102% (inactive) |
| CCOC(=O)c1c2c(c(C)n1Cc1ccc(OC)cc1)-c1nc(N)ncc1CC2 | 103% (inactive) |

| Structure (SMILES) | growth |
| --- | --- |
| COc1ccc2nccc(/C=C/c3ccnc4ccc(OC)cc34)c2c1 | 117% (inactive) |
| Cc1cc2cn3c4cccnc4[nH]c(=O)c3c2cc1C | 92.9% (inactive) |
| COc1ccc2nc(-c3ccc(-n4cncc4-c4ccc(OC)c(N)c4)cc3)sc2c1 | 108% (inactive) |
| COc1cc2c(c(OC)c1OC)CCc1cnoc1-2 | 91.9% (inactive) |
| C=C(C)[C@H]1CC/C(C)=C/CC[C@]2(C)O[C@H]2CC/C(C=O)=C\C1O (stereo partly specified) | 101% (inactive) |
| COc1ccc2c(c1)[nH]c(=O)c1c3cc(OC)c(OC)cc3cn21 | 49.4% (inactive) |
| Nc1nc(Cl)c2[nH]cnc2n1 | 93.5% (inactive) |
| O=C(Nc1ncc([N+](=O)[O-])s1)c1cccc([N+](=O)[O-])c1 | 87.6% (inactive) |
| Cc1ccc([N+](=O)[O-])cc1NC(=O)Nc1cccc(F)c1 | 89.6% (inactive) |
| OC(CCC(O)(c1ccccc1)c1ccccc1)(c1ccccc1)c1ccccc1 | 97.2% (inactive) |
| COc1ccc(/C(=C2\O[C@@H]([C@H](O)CO)[C@H]3OC(C)(C)O[C@@H]23)c2cc(OC)c(OC)c(OC)c2)cc1O | 90% (inactive) |
| CCC(c1ccccc1)c1noc(CCN(CC)CC)n1 (stereo unspecified) | 89.8% (inactive) |
| O=C(Nc1ccc(Nc2ccncc2)cc1)c1ccc(Nc2ccnc3ccc([N+](=O)[O-])cc23)cc1[N+](=O)[O-] | 97.4% (inactive) |
| CC12CCCCC1C(C(N)=O)C(=O)O2 (stereo unspecified) | 112% (inactive) |
| CCOC(=O)c1c2c(c(C)n1Cc1ccccc1)-c1nc(N)ncc1CC2 | 78.6% (inactive) |
| Nc1ncc(-c2cnn(C3CCNCC3)c2)cc1-c1nc2cc(Cl)ccc2o1 | -81.2% (active) |
| COc1ccc(OC)c2c1[nH]c(=O)c1c3ccccc3cn21 | -45.1% (active) |
| CCC(CCC(C)C1CCC2C3CC=C4CC(O)CCC4(C)C3CCC12C)C(C)C (stereo unspecified) (tested in a mixture with another compound) | 103% (inactive) |
| CCOC(=O)c1c(C)nc(C)c(C(=O)OCC)c1-c1cccnc1 | 97.8% (inactive) |
